Source: PubChem BioAssay
The list is not random: actives were taken first. Their share in the collection is about 5.3%.
ALOX12 inhib – qHTS Assay for Inhibitors of 12-hLO (12-human lipoxygenase); Polyunsaturated fatty acid lipoxygenase ALOX12 (Homo sapiens), P18054; purified 12-hLO, xylenol orange hydroperoxide absorbance; Potency, µM (series often up to 57.1 µM), inactives show top-dose activity change, negative = inhibition, hits mostly inhibitors; 0.12% of 150,000 active; AID 1452, 2008; note: potency is the fitted concentration of half-maximal effect; nearly all actives have a fitted effect of over 55% in size
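Xylenol orange chromogenic assay: hydroperoxide from 12hLO oxidises Fe(II), giving red-shifted Fe(III)-XO absorbance. Conditions: 150 nM enzyme, 40 uM arachidonic acid, 25 mM Hepes pH 7.0, 0.01% Triton X-100, 30 min, room temperature.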
IMPase Li cell – qHTS Assay for Identifying the Cell-Membrane Permeable IMPase Inhibitors: Potentiation with Lithium; CHO-M1 cells, IP1 TR-FRET (IP-One), carbachol + lithium; Potency, µM (doses to about 59.4 µM), inactives show at the highest dose activity, negative = IMPase inhibition, most hits filed as inhibitors; 0.35% of 210,000 active; AID 1457, 2008;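 note: IP1 builds up when IMPase is blocked and the TR-FRET signal falls; potency is the fitted concentration of half-maximal effect; plate controls were basal vehicle for no effect and high inhibitor control for full effect; nearly all actives have a fitted effect of over 50% in size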
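Concentration–response in CHO-M1 cells, lithium-potentiated; 30 min at 37C. IP1 detected by competitive TR-FRET after 10 min lysis at RT. Hill-fitted AC50.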
PNC assembly inh – High Content Assay for Compounds that inhibit the Assembly of the Perinucleolar Compartment; 3.1% of 140,000 active; PC3M PTB-GFP, PNC prevalence imaging, 16 h; stronger effect = lower value; activity change (PNC), negative = inhibition, % at 10 µM;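 active = readout at or below -70, meaning at least 70% loss of cells showing the perinucleolar compartment, a nuclear body marking cancer cells; inconclusive = readout between -30 and a set limit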;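 note: plate controls were DMSO wells for no effect and camptothecin positive control wells for full effect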
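Read-out is percentage of cells bearing a perinucleolar compartment, from automated 20x imaging of fixed, Hoechst-stained PC3M PTB-GFP cells. Cells were seeded 4 h, then exposed 16 h to compound (23 nl of library stock) in duplicate plates.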
HPGD inh – qHTS Assay for Inhibitors of HPGD (15-Hydroxyprostaglandin Dehydrogenase). 4.3% of 150,000 active. AID 894, 2007. Potency, µM, for inactives: at the top dose activity change, negative = inhibition, most hits filed as inhibitors. purified HPGD, NADH fluorescence kinetic, PGE2 substrate. 15-hydroxyprostaglandin dehydrogenase [NAD(+)] (Homo sapiens), P15428; active = well fitted inhibition curve with a large enough effect, not every such curve was filed as active; inconclusive = small, poorly fitted or top-dose-only effect, or another doubt; inactive = no such curve, though single readings can be large or run the other way; note: potency is the fitted concentration of half-maximal effect
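20 nM HPGD preincubated 15 min at room temperature with compound in 50 mM Tris-HCl pH 8, 0.01% Tween 20. Started with 1 mM NAD+ and 30 uM prostaglandin E2; NADH fluorescence (360/450 nm) read 5 times over 30-s intervals, last minus first.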
IMPase cell inh – qHTS Assay for Identifying the Cell-Membrane Permeable IMPase Inhibitors | Inositol monophosphatase 1 (Rattus norvegicus), P97697 | CHO-M1 cells, IP1 accumulation, HTRF TR-FRET ratio | inhibition (IP1 accumulation), % at 46.1 µM | 120,000 tested, under 10 active; active = well fitted curve in the direction sought with a large enough effect in the signal ratio, not every such curve was filed as active; inconclusive = small, poorly fitted or top-dose-only effect, or a change in a side signal; inactive = no such curve, though single readings can be large or run the other way; the % refers to the signal ratio;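 note: cells stimulated with carbachol in lithium chloride buffer; plate controls were DMSO basal wells for no effect and reference inhibitor wells for full effect; higher means more IMPase inhibition seen as more IP1 and lower FRET ratio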
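Measured: the HTRF emission ratio (665/620 nm) plus the 620 nm donor channel, each fitted to the Hill equation to give AC50. Cells were CHO-M1 given compounds up to 46 uM and a 30 min carbachol stimulation at 37C.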
15-hLO-2 inh – qHTS Assay for Inhibitors of 15-hLO-2 (15-human lipoxygenase 2); Polyunsaturated fatty acid lipoxygenase ALOX15B (Homo sapiens), O15296; purified 15hLO-2, xylenol orange hydroperoxide absorbance; Potency, µM (titrated, usually from 57.1 µM), inactives show at the top dose activity change, negative = inhibition, hits mostly inhibitors; 0.56% of 110,000 active; note: potency is the fitted concentration of half-maximal effect; nearly all actives have a fitted effect of over 60% in size
Target sequence (O15296 whole entry, looked up): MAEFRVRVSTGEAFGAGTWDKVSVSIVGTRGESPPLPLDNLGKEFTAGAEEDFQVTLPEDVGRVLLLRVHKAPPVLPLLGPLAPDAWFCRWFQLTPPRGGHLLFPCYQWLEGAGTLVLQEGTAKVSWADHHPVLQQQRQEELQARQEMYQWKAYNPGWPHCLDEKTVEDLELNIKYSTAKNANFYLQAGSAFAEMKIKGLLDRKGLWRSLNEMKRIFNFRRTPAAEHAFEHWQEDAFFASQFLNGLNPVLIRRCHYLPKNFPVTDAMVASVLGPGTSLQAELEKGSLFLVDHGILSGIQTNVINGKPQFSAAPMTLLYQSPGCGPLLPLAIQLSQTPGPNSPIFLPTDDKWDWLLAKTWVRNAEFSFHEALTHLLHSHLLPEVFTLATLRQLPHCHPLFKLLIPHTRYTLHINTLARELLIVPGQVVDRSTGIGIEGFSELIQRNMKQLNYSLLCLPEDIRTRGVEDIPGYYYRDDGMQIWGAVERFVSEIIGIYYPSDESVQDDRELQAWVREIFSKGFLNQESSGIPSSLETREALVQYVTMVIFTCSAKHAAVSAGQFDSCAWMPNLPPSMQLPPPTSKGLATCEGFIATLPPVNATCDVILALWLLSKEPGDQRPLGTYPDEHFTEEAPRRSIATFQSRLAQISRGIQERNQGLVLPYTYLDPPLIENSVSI
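Screening format was qHTS against 50 nM purified 15hLO-2 in Hepes pH 7.5 with detergent. Activity follows hydroperoxide formation from 45 uM arachidonic acid, measured as 573:405 nm absorbance ratio of the ferric-xylenol orange complex.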
Active calls of the source: *; ! = repeats disagree; [ ] = remark or other dose. Unless noted, calls come from the whole dose curve; as a rule, active = well fitted curve in the direction sought with a large enough effect; inconclusive = small, poorly fitted or top-dose-only effect, or another doubt; inactive = no such curve, though single readings can be large; an effect the other way counts as inactive or inconclusive. Unless noted, % is set by controls: 0 for no effect and ±100 for the full control effect.

How did C[C@]1(C(=O)O)CCC[C@]2(C)c3cc(O)ccc3CC[C@@H]12 do in these assays?
ALOX12 inhib: -3%; IMPase Li cell: 14%; HPGD inh: -13%; IMPase cell inh: -3; 15-hLO-2 inh: -13%

What do the screens show for `Cc1[nH]n(-c2ccccc2)c(=O)c1C(c1ccc([N+](=O)[O-])cc1)c1c(C)[nH]n(-c2ccccc2)c1=O`?
ALOX12 inhib: -14%; IMPase Li cell: 16%; PNC assembly inh: -2; HPGD inh: 28µM*; IMPase cell inh: 8

Results for Cc1ccccc1-n1c(O)c(/C=C2/C(c3ccccc3)=Nc3ccccc32)c(=O)[nH]c1=O ?
ALOX12 inhib: -4%; IMPase Li cell: 4%; PNC assembly inh: inconclusive; HPGD inh: 28µM*; IMPase cell inh: 4

Results for COc1cccc(C(C#N)N2CCCCC2)c1O (configuration not stated) ?
ALOX12 inhib: -20%; IMPase Li cell: 18%[38.3 µM]; PNC assembly inh: -13; HPGD inh: 2.2µM*; IMPase cell inh: -4; 15-hLO-2 inh: 2%

How did Brc1c(NC2=NCCN2)ccc2nccnc12 do in these assays?
ALOX12 inhib: -5%; IMPase Li cell: 0%; PNC assembly inh: -10; HPGD inh: 22µM*!; IMPase cell inh: 0; 15-hLO-2 inh: 3%

What do the screens show for `N[C@@H]1CCc2cc(O)c(O)cc2C1`?
ALOX12 inhib: 1%; IMPase cell inh: 9; 15-hLO-2 inh: inconclusive

Results for O=P(O)(OP(=O)(O)c1ccccc1)c1ccccc1 (tested in a mixture with another compound) ?
ALOX12 inhib: 1%[11.4 µM]; IMPase Li cell: 5%; HPGD inh: -9%; 15-hLO-2 inh: 1%[11.4 µM]

How did CN(C)C(=S)SSC(=S)N(C)C do in these assays?
ALOX12 inhib: inconclusive; IMPase Li cell: 27%; HPGD inh: 0.71µM*; 15-hLO-2 inh: -9%

How did Cc1cc(OC(=O)CCCNC(=O)OC(C)(C)C)c2c3c(c(=O)oc2c1)CCC3 do in these assays?
ALOX12 inhib: -2%; IMPase Li cell: 16%[38.3 µM]; PNC assembly inh: -10; HPGD inh: -12%; IMPase cell inh: 4; 15-hLO-2 inh: 2%

Results for CCOc1cc(-c2nc3c(C)cccn3c2NCC2CCCO2)ccc1O (configuration not stated) ?
ALOX12 inhib: -5%; IMPase Li cell: -7%[38.3 µM]; PNC assembly inh: 7; HPGD inh: inconclusive; IMPase cell inh: 2; 15-hLO-2 inh: -17%

How did O=C1NC(=O)C(=Cc2ccccc2Oc2ccc(F)cc2)C(=O)N1 do in these assays?
IMPase Li cell: -6%

What do the screens show for `CC1=NN(c2ccccc2)C(=O)/C1=C/c1c(O)[nH]c(=O)[nH]c1=O`?
IMPase Li cell: 9%

How did NC1(P(=O)(O)O)CCCCC1 do in these assays?
ALOX12 inhib: -5%[11.4 µM]; IMPase Li cell: 0%; HPGD inh: -10%; 15-hLO-2 inh: -6%[11.4 µM]

Results for C[C@]12Cc3cn4c(nc3C=C1CC[C@H]1[C@@H]2CC[C@@]2(C)[C@H]1CC[C@@]2(O)C#N)nc1ccccc14 ?
ALOX12 inhib: -7%; IMPase cell inh: 2; 15-hLO-2 inh: 16%

What do the screens show for `C=C1CC[C@H](O)C/C1=C/C=C1\CCC[C@]2(C)[C@@H]([C@H](C)CCCC(C)C)CC[C@@H]12`?
ALOX12 inhib: -23%[0.00818 µM]; IMPase Li cell: 8%; HPGD inh: inconclusive; 15-hLO-2 inh: 7%[0.0915 µM]

What do the screens show for `Cc1cccc(C2=NCC(=O)N(CC(=O)NCc3ccco3)c3sc4c(c32)CCCC4)c1`?
ALOX12 inhib: -25%; IMPase Li cell: 38%[38.3 µM]; PNC assembly inh: inconclusive; HPGD inh: 28µM*; IMPase cell inh: 7; 15-hLO-2 inh: inconclusive

How did C=CCn1c(O)c(C=NCCN2CCNCC2)c(=O)[nH]c1=O do in these assays?
ALOX12 inhib: 4%; IMPase Li cell: 0%[38.3 µM]; PNC assembly inh: 15; HPGD inh: -12%; IMPase cell inh: 2; 15-hLO-2 inh: 5%

What do the screens show for `Oc1cc(Cl)c(Cl)cc1Cl`?
ALOX12 inhib: -4%; IMPase Li cell: -1%; HPGD inh: 5.6µM*; 15-hLO-2 inh: -5%

Results for COc1ccc(CN2CCCCC2c2cccnc2)cc1C (configuration not stated) ?
ALOX12 inhib: -1%; IMPase Li cell: 7%[38.3 µM]; PNC assembly inh: 34; HPGD inh: -12%; IMPase cell inh: 9; 15-hLO-2 inh: 10%

What do the screens show for `C=CCN1CCc2cccc3c2[C@@H]1Cc1ccc(O)c(O)c1-3`?
ALOX12 inhib: -17%; IMPase cell inh: -1; 15-hLO-2 inh: 6.3µM*

What do the screens show for `COc1cccc(NC(=O)N2CCC3(CC2)OCCO3)c1`?
ALOX12 inhib: -3%; IMPase Li cell: 2%; PNC assembly inh: 97; HPGD inh: -9%

Results for CCOc1ccc(N2C(=O)NC(=O)/C(=C/c3cnc(SC)nc3)C2=O)cc1 ?
IMPase Li cell: 0%

What do the screens show for `CCC(=Nc1ccc(OC)cc1OC)c1c(O)[nH]c(=O)[nH]c1=O`?
ALOX12 inhib: -6%; IMPase Li cell: 2%[38.3 µM]; PNC assembly inh: -96*; HPGD inh: 25µM*; IMPase cell inh: 3; 15-hLO-2 inh: -4%

How did N[C@H](CCl)C(=O)O do in these assays?
ALOX12 inhib: -3%; IMPase cell inh: -5; 15-hLO-2 inh: -5%

How did CCCCn1c(O)c(C(CC)=NCCN2CCCCC2)c(=O)[nH]c1=O do in these assays?
ALOX12 inhib: -7%; IMPase Li cell: -6%[38.3 µM]; PNC assembly inh: -89*; HPGD inh: -10%; IMPase cell inh: 11; 15-hLO-2 inh: 0%

Results for O=[N+]([O-])c1ccc(O[C@H]2O[C@@H](CO)[C@@H](O)[C@@H](O)[C@@H]2F)c([N+](=O)[O-])c1 ?
ALOX12 inhib: -5%; IMPase cell inh: 3; 15-hLO-2 inh: -2%

What do the screens show for `CCN(CC)c1ccc(/C=C2\C(=O)NC(=O)N(Cc3ccco3)C2=O)cc1`?
ALOX12 inhib: -12%; IMPase Li cell: 2%; PNC assembly inh: -30; HPGD inh: 16µM*
